According to PubChem BioAssay:
Unmarked numbers belong to inactive results. For some assays here: Measured potencies and affinities stand elsewhere. Calls of active or inactive are those of the source. Unless noted, how the calls were made is not given here.

Assays:
[1] = antimalarial activity against Dd2 strain (AID 2302;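 active means growth inhibition above 50% at the single 2 µM test dose, taken to imply half-maximal potency below 2 µM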;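 further: 0% = DMSO untreated growth and 100% = chloroquine plus artemisinin killed control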); settings: P. falciparum Dd2 in RBCs, LDH growth readout, 72 h; at 2 µM; hits give high values
[2] = HepG2 cytotoxicity, primary screen, cytotoxicity control for P. falciparum antimalarial project, cell-based, ATP luminescence (AID 2303;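 active means inhibition above 50%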;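 further: 0% = DMSO wells and 100% = digitonin-killed cells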); settings: HepG2 viability, 24-48 h, at 10 µM, hits give high values
[3] = biological target: L-lactate dehydrogenase (Plasmodium falciparum (isolate CDC / Honduras)) (UniProt Q27743); test: PfLDH activity inhibition – cell lysate, 3D7 strain, counter-screen for P. falciparum growth inhibition project (AID 2304);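 further: 0% = vehicle and 100% = reference inhibitor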; settings: P. falciparum 3D7 crude extract, LDH APAD/NBT absorbance; at 2 µM; hits give high values
[4] = inhibition of 3D7 malaria parasite growth – strain 3D7 (AID 2306);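 further: 0% = DMSO wells and 100% = chloroquine plus artemisinin control wells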; settings: P. falciparum 3D7 erythrocytic growth, LDH absorbance, 72 h; at 2 µM; hits give high values
[5] = biological target: Calcium-dependent protein kinase 1 (Plasmodium falciparum (isolate 3D7)) (UniProt P62344); test: PfCDPK1 kinase inhibitors, biochemical, TCAMS library (AID 1159585; cut-off not given, nearly all actives have IC50 up to about 0.98 µM;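 further: inhibitors leave more ATP so luminescence rises with inhibition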); settings: recombinant PfCDPK1, Kinase-Glo ATP depletion luminescence
[6] = biological target: Plasmodium falciparum protein kinase 6 (PK6, PF3D7_1337100) (UniProt Q8IDW1); test: PfPK6 kinase inhibitors, biochemical, TCAMS library (AID 1159586); settings: recombinant PfPK6, Kinase-Glo ATP depletion luminescence
[7] = biological target: Protein kinase 7 (PK7), Plasmodium falciparum 3D7 (PF3D7_0213400) (UniProt Q7YTF7); test: inhibition of Plasmodium PK7 catalytic activity – biochemical, TCAMS antimalarial set, Kinase-Glo luminescence (AID 1159587); settings: recombinant PfPK7, Kinase-Glo ATP depletion luminescence
[8] = biological target: Calcium-dependent protein kinase 4 (Plasmodium falciparum (isolate 3D7)) (UniProt Q8IBS5); test: PfCDPK4 kinase inhibitors, biochemical, TCAMS library (AID 1159588; cut-off not given, nearly all actives have IC50 up to about 0.91 µM); settings: recombinant PfCDPK4, Kinase-Glo ATP depletion luminescence
Chain of Calcium-dependent protein kinase 4 (Plasmodium falciparum (isolate 3D7)) (Q8IBS5 whole entry, looked up): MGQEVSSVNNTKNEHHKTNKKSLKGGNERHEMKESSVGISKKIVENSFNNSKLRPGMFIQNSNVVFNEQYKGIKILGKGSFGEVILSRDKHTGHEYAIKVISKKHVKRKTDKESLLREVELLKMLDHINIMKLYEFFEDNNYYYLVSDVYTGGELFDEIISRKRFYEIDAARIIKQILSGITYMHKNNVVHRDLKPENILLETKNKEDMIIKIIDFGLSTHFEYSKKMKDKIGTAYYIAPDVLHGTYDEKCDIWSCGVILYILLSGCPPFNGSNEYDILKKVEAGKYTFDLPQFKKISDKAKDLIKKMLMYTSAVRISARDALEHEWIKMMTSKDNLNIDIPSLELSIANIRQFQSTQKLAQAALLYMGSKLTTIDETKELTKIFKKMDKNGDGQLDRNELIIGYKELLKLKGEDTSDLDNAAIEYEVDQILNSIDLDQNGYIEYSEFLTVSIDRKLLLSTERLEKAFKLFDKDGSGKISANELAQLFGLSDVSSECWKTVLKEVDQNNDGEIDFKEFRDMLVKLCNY

Chain of Calcium-dependent protein kinase 1 (Plasmodium falciparum (isolate 3D7)) (P62344 whole entry, looked up): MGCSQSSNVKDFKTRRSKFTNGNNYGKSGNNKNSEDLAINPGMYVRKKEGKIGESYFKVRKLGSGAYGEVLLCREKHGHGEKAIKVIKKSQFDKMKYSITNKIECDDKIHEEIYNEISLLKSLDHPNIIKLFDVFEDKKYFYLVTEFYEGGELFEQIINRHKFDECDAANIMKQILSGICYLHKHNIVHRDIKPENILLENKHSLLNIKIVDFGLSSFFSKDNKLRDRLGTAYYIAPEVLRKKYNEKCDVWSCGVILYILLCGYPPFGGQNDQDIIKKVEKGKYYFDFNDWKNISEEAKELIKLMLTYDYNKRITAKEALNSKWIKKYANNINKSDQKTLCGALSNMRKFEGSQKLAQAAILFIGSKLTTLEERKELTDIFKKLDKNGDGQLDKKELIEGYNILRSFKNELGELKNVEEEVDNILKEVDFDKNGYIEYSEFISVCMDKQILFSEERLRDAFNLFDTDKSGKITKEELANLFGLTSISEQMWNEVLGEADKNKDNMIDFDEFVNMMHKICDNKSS
Chain of Protein kinase 7 (PK7), Plasmodium falciparum 3D7 (PF3D7_0213400) (Q7YTF7 1-343): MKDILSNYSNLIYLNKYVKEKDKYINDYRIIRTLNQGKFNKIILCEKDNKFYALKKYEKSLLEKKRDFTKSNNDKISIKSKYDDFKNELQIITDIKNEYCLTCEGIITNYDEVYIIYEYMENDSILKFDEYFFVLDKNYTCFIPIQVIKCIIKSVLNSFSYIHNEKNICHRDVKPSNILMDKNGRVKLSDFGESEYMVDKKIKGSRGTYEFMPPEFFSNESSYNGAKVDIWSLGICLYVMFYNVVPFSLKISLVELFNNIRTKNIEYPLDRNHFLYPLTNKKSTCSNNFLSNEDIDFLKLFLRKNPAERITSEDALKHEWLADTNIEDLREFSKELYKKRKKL
Chain of Plasmodium falciparum protein kinase 6 (PK6, PF3D7_1337100) (Q8IDW1 1-305): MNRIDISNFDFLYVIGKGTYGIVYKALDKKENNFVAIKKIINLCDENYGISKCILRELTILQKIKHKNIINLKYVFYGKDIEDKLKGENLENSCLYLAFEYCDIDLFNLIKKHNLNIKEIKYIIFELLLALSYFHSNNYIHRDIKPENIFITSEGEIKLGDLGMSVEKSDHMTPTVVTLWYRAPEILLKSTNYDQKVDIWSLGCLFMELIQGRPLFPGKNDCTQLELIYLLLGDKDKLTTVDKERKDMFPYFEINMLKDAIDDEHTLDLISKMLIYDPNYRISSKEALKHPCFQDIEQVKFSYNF
Chain of L-lactate dehydrogenase (Plasmodium falciparum (isolate CDC / Honduras)) (Q27743 whole entry, looked up): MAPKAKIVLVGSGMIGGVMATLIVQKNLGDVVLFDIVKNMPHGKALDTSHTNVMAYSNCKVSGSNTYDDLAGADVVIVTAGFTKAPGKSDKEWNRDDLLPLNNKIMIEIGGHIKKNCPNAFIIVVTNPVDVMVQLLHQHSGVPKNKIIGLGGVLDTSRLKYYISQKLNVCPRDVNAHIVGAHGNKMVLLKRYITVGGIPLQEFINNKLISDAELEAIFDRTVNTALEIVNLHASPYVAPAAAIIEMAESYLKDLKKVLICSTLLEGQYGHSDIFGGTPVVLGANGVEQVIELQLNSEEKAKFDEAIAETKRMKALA

Compound	growth inhibition [1]	inhibition [2]	inhibition [3]	growth inhibition [4]	outcome [5]	outcome [6]	outcome [7]	outcome [8]
Cc1ccc(-n2nc3ccc(NC(=O)c4ccc([N+](=O)[O-])o4)cc3n2)cc1C	95% (active)	20%	-3%	94% (active)	inactive	inactive	inactive	inactive
O=C(NC1CCC(CCN2CCc3ccc(-c4cnccn4)cc3CC2)CC1)c1cccc(-n2cccn2)c1 (stereo not given)	1%	23%	-3%	93% (active)	inactive	inactive	inactive	inactive
O=C(NC1CCN(c2ccnc3cc(Cl)ccc23)C1)c1cccc(F)c1 (stereo not given)	98% (active)	30%	1%	95% (active)	inactive	inactive	inactive	inactive
N#Cc1c(N)nc(SCC(=O)Nc2cc(C(F)(F)F)ccc2Cl)c(C#N)c1-c1cccs1	96% (active)	23%	-4%	90% (active)	inactive	inactive	inactive	inactive
Cc1cc2nc(-c3ccc(C(=O)NCc4ccc(Cl)c(Cl)c4)cc3)[nH]c2cc1C	83% (active)	6%	1%	96% (active)	inactive	inactive	inactive	inactive
Cc1ccc(CNC(=O)[C@H](CCCN)Nc2nc(Nc3ccccc3)ncc2C)cc1	-4%	-1%	-2%	97% (active)	inactive	inactive	inactive	inactive
CC(C)Nc1cc(C(=O)N[C@@H](Cc2ccccc2)[C@H](O)CNC(C)(C)c2cccc(C(F)(F)F)c2)cc(N2CCCCS2(=O)=O)c1	98% (active)	9%	2%	98% (active)	inactive	inactive	inactive	inactive
CCCN(CCC)S(=O)(=O)c1ccc(C(=O)N2CCC(C(=O)OCC)CC2)cc1	41%	26%	1%	98% (active)	inactive	inactive	inactive	inactive
CN1CCc2ccc(NC(=O)Nc3ccc(Cl)c(Cl)c3)cc2C1	22%	-10%	1%	80% (active)	inactive	inactive	inactive	inactive
COCCn1c(-c2cccc(Cl)c2)nn(-c2ccc([N+](=O)[O-])cc2C#N)c1=S	100% (active)	7%	0%	100% (active)	inactive	inactive	inactive	inactive
Cc1cc(NCCC(=O)Nc2ccccc2)nc(NCC2CCCCC2)n1	62% (active)	14%	3%	100% (active)	inactive	inactive	inactive	inactive
O=C(CCNc1ccnc(NCCc2ccc(F)cc2)n1)Nc1ccccc1	10%	9%	-4%	95% (active)	inactive	inactive	inactive	inactive
CCCNS(=O)(=O)c1ccc(NC(=O)C(C)Oc2ccc([N+](=O)[O-])cc2)cc1 (stereo not given)	37%	3%	3%	100% (active)	inactive	inactive	inactive	inactive
O=C(CC1NC(=O)c2ccccc21)Nc1ccc(-c2ccc(-c3nc4ccc(C(F)(F)F)cc4[nH]3)cc2)cc1 (stereo not given)	70% (active)	39%	-2%	87% (active)	inactive	inactive	inactive	inactive
CC(C)(C)c1ccc(-c2csc(NC(=O)CC(c3ccccc3)c3ccccc3)n2)cc1	64% (active)	3%	-6%	86% (active)	inactive	inactive	inactive	inactive
Fc1cccc(C=NNc2ccnc3cc(Cl)ccc23)c1	91% (active)	6%	-7%	99% (active)	inactive	inactive	inactive	inactive
COc1ccc(C2C(C(=O)OC3CCCC3)=C(C)NC3=C2C(=O)CCC3)cc1Br (stereo not given)	77% (active)	-2%	5%	94% (active)	inactive	inactive	inactive	inactive
COc1ccc(CN(C)CCCc2ccc(NC(=O)c3cc4ccccc4[nH]3)cc2)cc1OC	31%	39%	-5%	97% (active)	inactive	inactive	inactive	inactive
Cc1ccccc1C1CCN(C2CCC(NC(=O)/C=C/c3ccc(OC(F)(F)F)cc3)CC2)CC1 (stereo not given)	67% (active)	96% (active)	-5%	100% (active)	inactive	inactive	inactive	inactive
CN(C)Cc1c(O)ccc2[nH]c(-c3ccc(OC(F)(F)F)cc3)nc12	97% (active)	24%	-3%	101% (active)	inactive	inactive	inactive	inactive

Compound	growth inhibition [1]	inhibition [2]	inhibition [3]	growth inhibition [4]	outcome [5]	outcome [6]	outcome [7]	outcome [8]
Ic1cc(CNC2CCCCC2)ccc1OCc1cccc(COc2ccc(CNC3CCCCC3)cc2I)c1	34%	-1%	-4%	93% (active)	inactive	inactive	inactive	inactive
O=C(Nc1ccc(OC2CCN(Cc3ccco3)C2)c(Cl)c1)c1ccc2ncccc2c1 (stereo not given)	42%	1%	-6%	92% (active)	inactive	inactive	inactive	inactive
Nc1ccc(-c2nc3ccc(Cc4ccc5nc(-c6ccc(N)cc6)[nH]c5c4)cc3[nH]2)cc1	96% (active)	47%	2%	100% (active)	inactive	inactive	inactive	inactive
CN1CCN(Cc2ccc(-c3ccc4c(Nc5ccc(Oc6ccccc6)cc5)ccnc4c3)o2)CC1	99% (active)	23%	0%	99% (active)	inactive	inactive	inactive	inactive
COc1cc(F)c2nccc([C@@H](O)CN3CCC(NCc4cc5c(cc4F)OCCO5)CC3)c2c1	45%	23%	-1%	99% (active)	inactive	inactive	inactive	inactive
O=C1OC2(CN1CC1CCN(Cc3ccc(-n4ccnc4)cc3)C1)c1ccccc1-c1ccccc12 (stereo not given)	-5%	25%	-2%	96% (active)	inactive	inactive	inactive	inactive
COc1ccccc1C1CC(c2ccc(Br)cc2)=NN1C(=O)c1ccccc1 (stereo not given)	59% (active)	12%	-6%	85% (active)	inactive	inactive	inactive	inactive
Cc1ccccc1C1CCN(C2CCC(NC(=O)/C=C/c3ccc(C(F)(F)F)cc3)CC2)CC1 (stereo not given)	19%	64% (active)	-3%	95% (active)	inactive	inactive	inactive	inactive
O=C(/C=C/c1ccc(Cl)c(Cl)c1)NCCCCCN1CCCN(C(=O)Nc2cc(Cl)nc(Cl)c2)CC1	3%	8%	-1%	103% (active)	inactive	inactive	inactive	inactive
Fc1ccccc1-c1cc(Nc2ccncc2)nc(-c2cccnc2)n1	89% (active)	91% (active)	3%	103% (active)	inactive	inactive	inactive	inactive
CCCN1CCN(CC(O)CNC(=O)Nc2ccc(Br)cc2)CC1 (stereo not given)	100% (active)	10%	0%	101% (active)	inactive	inactive	inactive	inactive
COc1ccc2ncc(Cl)c(CCN3CCC(NCc4ccc5c(n4)NC(=O)CO5)CC3)c2c1	26%	25%	-1%	92% (active)	inactive	inactive	inactive	inactive
O=C(Cc1ccc(NC(=O)c2ccc(O)c(-c3ccc(Cl)c(Cl)c3)c2)cc1)NCc1cccc(C(F)(F)F)c1	28%	-7%	0%	95% (active)	inactive	inactive	inactive	inactive
Cc1cc(NCCC(=O)Nc2ccccc2)nc(NCc2ccccc2C)n1	57% (active)	6%	-1%	100% (active)	inactive	inactive	inactive	inactive
COc1ccc(CN(C)Cc2cc(C(C)C)c(C)cc2O)cc1F	98% (active)	1%	-4%	98% (active)	inactive	inactive	inactive	inactive
COc1cc(C(=O)NC2CC(C)(C)NC(C)(C)C2)ccc1-c1cc2cc(Cl)c(Cl)cc2[nH]1	31%	41%	6%	99% (active)	inactive	inactive	inactive	inactive
COc1cc(NC(=O)c2cccc([N+](=O)[O-])c2)cc(S(=O)(=O)c2ccc(Cl)cc2)c1	23%	-12%	-3%	88% (active)	inactive	inactive	inactive	inactive
O=[N+]([O-])c1ccc(Oc2ccccc2CNCC2CCN(CC3CCCCC3)CC2)cc1	28%	40%	-2%	89% (active)	inactive	inactive	inactive	inactive
O=C(Nc1cccc(-c2nn3ncccc3c2-c2ccnc(Nc3ccc(N4CCOCC4)cc3)n2)c1)c1c(F)cccc1F	75% (active)	75% (active)	7%	101% (active)	inactive	inactive	inactive	inactive
CC(=O)c1ccc(NC(=O)C2c3ccccc3C(=O)N(CC(C)C)C2c2cccs2)cc1 (stereo not given)	51% (active)	13%	-1%	99% (active)	inactive	inactive	inactive	inactive
